Bioassay records (PubChem)
HPGD inh – inhibitors of human 15-hydroxyprostaglandin dehydrogenase (HPGD); P15428; purified HPGD, NADH fluorescence kinetic, PGE2 substrate; Potency, µM, without a hit: at the top dose activity change, negative = inhibition, actives largely listed as inhibitors; 4.3% of 150,000 active; AID 894; note: potency is the fitted concentration of half-maximal effect
Target sequence (P15428 whole entry, looked up): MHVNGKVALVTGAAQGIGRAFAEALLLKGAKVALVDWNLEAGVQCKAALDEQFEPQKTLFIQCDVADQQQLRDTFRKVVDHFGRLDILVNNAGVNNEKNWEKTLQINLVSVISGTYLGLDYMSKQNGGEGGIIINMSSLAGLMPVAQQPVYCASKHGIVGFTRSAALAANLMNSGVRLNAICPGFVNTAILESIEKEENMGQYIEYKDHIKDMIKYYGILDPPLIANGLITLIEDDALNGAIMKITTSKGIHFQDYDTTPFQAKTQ
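20 nM HPGD preincubated 15 min at room temperature with compound in 50 mM Tris-HCl pH 8, 0.01% Tween 20. Started with 1 mM NAD+ and 30 uM prostaglandin E2; NADH fluorescence (360/450 nm) read 5 times over 30-s intervals, last minus first.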
ALDH1A1 inh – ALDH1A1 (human) enzyme inhibition; Potency, µM (titrated, usually from 75.3 µM), for inactives: top-dose activity, negative = inhibition, usual class: inhibitors; P00352; 7.3% of 220,000 active; Purified ALDH1A1, NADH fluorescence, propionaldehyde substrate;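 note: potency is the fitted concentration of half-maximal effect; plate controls were no enzyme wells and a reference inhibitor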
Target sequence (P00352 whole entry, looked up): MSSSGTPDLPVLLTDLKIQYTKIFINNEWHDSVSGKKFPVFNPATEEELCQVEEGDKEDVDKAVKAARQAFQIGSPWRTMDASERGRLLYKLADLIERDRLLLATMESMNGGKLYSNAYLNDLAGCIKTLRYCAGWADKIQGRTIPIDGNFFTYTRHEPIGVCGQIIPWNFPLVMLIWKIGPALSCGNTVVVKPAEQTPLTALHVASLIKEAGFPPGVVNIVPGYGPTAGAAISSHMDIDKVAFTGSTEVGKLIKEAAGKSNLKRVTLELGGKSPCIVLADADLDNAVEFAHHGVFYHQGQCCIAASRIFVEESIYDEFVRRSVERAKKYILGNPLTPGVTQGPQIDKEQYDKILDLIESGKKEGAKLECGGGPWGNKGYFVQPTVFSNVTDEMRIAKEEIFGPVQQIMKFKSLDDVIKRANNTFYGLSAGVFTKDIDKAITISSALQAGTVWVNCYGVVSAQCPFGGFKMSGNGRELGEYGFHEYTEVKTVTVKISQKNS
IMPase cell inh – IMPase inhibition in cells. CHO-M1 cells, IP1 accumulation, HTRF TR-FRET ratio. inhibition (IP1 accumulation), % at 46.1 µM. 120,000 tested, under 10 active; active = well fitted curve in the direction sought with a large enough effect in the signal ratio, not every such curve was filed as active; inconclusive = small, poorly fitted or top-dose-only effect, or a change in a side signal; inactive = no such curve, though single readings can be large or run the other way; the % refers to the signal ratio;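 note: cells stimulated with carbachol in lithium chloride buffer; plate controls were DMSO basal wells for no effect and reference inhibitor wells for full effect; higher means more IMPase inhibition seen as more IP1 and lower FRET ratio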
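In this qHTS, compounds (final up to 46 uM) act on CHO-M1 cells that are then activated through the M1 receptor with carbachol, in pH 7.4 buffer containing 50 mM LiCl, for 30 min. IP1 accumulation is quantified by the IP-One immunoassay.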
An asterisk follows results filed as active; ? = inconclusive; . = not tested or not shown; [ ] = dose if it differs, or a comment. An excerpt weighted towards active compounds, which were near 9% of everything screened. Unless noted, calls come from the whole dose curve; as a rule, active = well fitted inhibition curve with a large enough effect (not every such curve was filed as active); inconclusive = small, poorly fitted or top-dose-only effect, or another doubt; inactive = no such curve, though single readings can be large or run the other way. Unless noted, % is set by controls: 0 for no effect and ±100 for the full control effect.

SMILES | HPGD inh | ALDH1A1 inh | IMPase cell inh
COc1ccc(NC(=O)c2ccco2)cc1NC(=O)COc1ccc(Cl)c(C)c1 | . | . | -0.2
N#Cc1c(-c2ccccc2)nc(-c2ccccc2)[nH]c1=O | 2µM* | ? | -11.1
COc1ccc(Cc2nc(=S)[nH][nH]2)cc1Br | . | 6.31µM* | .
CCOc1nc(NCc2ccco2)nc(Nc2ccc(OC)cc2)n1 | -12.9% | 20µM* | 5.1
CC(=O)Nc1ccc(Cl)cc1C1COC(=O)C1=N (stereo not drawn) | -3.2% | -8.3% | .
CC(=O)c1c(O)cc(O)cc1O | ? | 6.4% | .
CCCn1c(=O)c2ccccc2n2c(SCN3C(=O)c4ccccc4C3=O)nnc12 | -9.3% | -7.2% | 3.8
O=C1C(Cl)=C(Nc2ccc(S(=O)(=O)Nc3ccccn3)cc2)C(=O)c2ccccc21 | 2.82µM* | 0.631µM* | .
O=C(OCCN1C(=O)c2ccccc2C1=O)c1cccc(OC(F)F)c1 | -8.1% | -2.5% | -18.5
Cc1cccc(C)c1NC(=O)N1CCC(c2nc3ccccc3o2)CC1 | -6.1% | 1.0% | -2.2
Cc1cc(-c2nc3c4c5c(sc4[nH]c(=O)n3n2)CCC5)c(C)o1 | 20µM* | -7.8% | 5.7
O=C(NCc1ccccc1Cl)C(=O)NCC1OCCN1S(=O)(=O)c1cccs1 (stereo not drawn) | . | 14.1µM* | .
O=C(NN=C1c2ccccc2-c2ccccc21)c1cccc(Br)c1 | -15.3% | 1.5% | 2.3
O=C(/C=C/c1ccccc1)N1CCN(c2c(Cl)cccc2[N+](=O)[O-])CC1 | 14.1µM* | ? | .
Cc1oc2c(cc(NS(=O)(=O)c3ccc(Br)cc3)c3ccccc32)c1C(=O)OCc1ccccc1 | . | . | 3.1
c1ccc(C2(c3ccccc3)OCC(Cn3cncn3)O2)cc1 (stereo not drawn) | -8.4% | -5.3% | -7.0
C/C(=N/NC(=O)c1ccc(Br)o1)C(C)C | -7.7% | -3.9% | .
O=[N+]([O-])c1cc(/C=N/Nc2nc(N3CCCCC3)nc(N3CCCCC3)n2)ccc1O | -21.8% | ? | -4.2
CCN(CC)S(=O)(=O)c1ccc2c(c1)[nH]c(=S)n2CC | . | 17.8µM* | .
CCSC1=N/C(=C\c2ccc(-c3ccccc3[N+](=O)[O-])o2)C(=O)S1 | -19.1% | 0.316µM* | 10.0
COc1cccc(NC(=O)CSc2nc3ccccc3c3nc4ccccc4n23)c1 | -24.6% | ? | .
O=C1/C(=C/c2cccnc2)SC(=S)N1Cc1ccco1 | -14.2% | 2.24µM* | .
COc1cc2c(cc1OC)CN(C(=O)CSc1nnc(C)s1)CC2 | -15.1% | ? | 2.4
N#C/C(=C/c1ccc(N2CCOCC2)o1)c1ccc(Br)cc1 | ? | 15.8µM* | -8.2
Cc1cc(C(=O)COC(=O)c2ccncc2)c(C)n1Cc1ccco1 | . | -12.6% | .
SMILES | HPGD inh | ALDH1A1 inh | IMPase cell inh
CCCCCCCCS(=O)C1CCS(=O)(=O)C1 (stereo not drawn) | -10.7% | 12.5% | ?
COc1ccc(C(=O)/C=C/Nc2cccc(O)c2)cc1 | ? | 11.2µM* | -3.5
Cc1cc(C)nc(NC(=O)c2ccc(C)c([N+](=O)[O-])c2)n1 | 6.3% | 5.9% | 3.6
COc1ccc(CNC(=O)CN2C(=O)CC(c3ccccc3)=Nc3ccccc32)cc1 | . | -2.6% | .
O.O.O.O.O.O.O.O=S(=O)([O-])[O-].[Co+2] | -1.9% | ? | .
O=C(CSc1nnc(-c2ccccc2)o1)c1nnc(-c2ccccc2)o1 | ? | ? | -21.7
CC1OC(n2cc(F)c(=O)[nH]c2=O)C(O)C1O (stereo not drawn) | -8.5% | 3.1% | .
N#Cc1ccc(CN2CC3(CCN(C(=O)c4cc(C(F)(F)F)cc(C(F)(F)F)c4)CC3)C2)cc1 | -6.6% | 7.5% | .
COc1cccc(N(CC(=O)NCCSc2ccc(Cl)cc2)S(C)(=O)=O)c1 | -8.6% | 0.2% | -0.5
O=[N+]([O-])c1ccc(O)c(/C=N/n2c(CO)nc3ccccc32)c1 | . | 3.16µM* | .
CC(Oc1ccccc1F)C(=O)NCCN1CCCCC1 (stereo not drawn) | -3.4% | 13.4% | 9.5
O=C1NC(=S)SC1=C1CCCCCC1 | 11.2µM* | 7.08µM* | 5.2
Cc1noc(NS(=O)(=O)c2ccc(NC(=O)COc3ccccc3)cc2)c1C | 0.2% | 13.5% | ?
O=c1cc(CN2CCN(c3ccccc3F)CC2)c2cc(O)c(-c3ccccc3)cc2o1 | -23.3% | 28.2µM* | .
C=CCN1C=CC(=C/C=C(/C#N)C(=O)OCC)C=C1 | ? | -4.4% | 42.0
COc1ccc(Cn2nnnc2C(C(C)C)N2CCN(c3ccccc3OC)CC2)cc1 (stereo not drawn) | -7.8% | 17.8µM* | 4.5
CC12CN3CC(C)(CN(C1)C3c1ccc(F)cc1)C2 (stereo not drawn) | . | 6.5% | .
Cc1nc2c(C(=O)NCCC3=CCCCC3)c[nH]n2c(=O)c1Cl | -29.2% | ? | -2.2
CCOC(=O)N1CCN(c2ccc(C(C)=O)cc2F)CC1 | -15.3% | -1.5% | -9.2
Cn1c(SCc2ccccc2)nnc1-c1ccco1 | . | 3.9% | .
COC(=O)Nc1nn(-c2ccc(C)cc2)c(=O)c(C#N)c1C | . | 3.6% | .
CCCCCCCCCCCCCCCCCCO | -7.8% | 11.0% | .
CC(C)c1ccc(NC(=S)NC2CCCCCC2)cc1 | . | -4.5% | .
CC(C)(C)NC(=O)C(c1ccncc1)N(C(=O)C1CSC(=O)C1)c1ccccc1 (stereo not drawn) | . | 16.5% | .
CC(C(=O)OCC(=O)Nc1ccc(S(=O)(=O)N2CCCCC2)cc1)N1C(=O)c2ccccc2C1=O (stereo not drawn) | -8.7% | -7.9% | 2.7
SMILES | HPGD inh | ALDH1A1 inh | IMPase cell inh
CN(C)c1ccc(S(=O)(=O)NCC(=O)OCC(=O)Nc2cccc(Cl)c2)cc1[N+](=O)[O-] | 3.4% | 7.94µM* | .
Cc1noc(C)c1-c1cc(NC2CC2)ncn1 | -3.5% | -5.9% | .
O=c1cc(-c2ccccc2)oc2cc(O[C@@H]3O[C@H](CO)[C@@H](O)[C@H](O)[C@H]3O)c(O)c(O)c12 | 11.2µM* | ? | ?
COc1ccc(C(=O)Oc2cc(/C=N/NS(=O)(=O)c3ccccc3)ccc2OC)cc1 | -22.4% | 3.16µM* | 3.1
COc1cccc(S(=O)(=O)Nc2ccc(C(=O)N3CCOCC3)cc2)c1 | -11.1% | -5.5% | 1.0
O=C1c2ccccc2CN1CCSC(=S)N1CCSCC1 | . | 10µM* | .
CCn1c(-c2ccc(Cl)cc2)n[nH]c1=S | -15.1% | -5.5% | -9.7
COc1ccc2cc(C(=O)C3CCCN(C(=O)/C=C/c4ccccn4)C3)ccc2c1 (stereo not drawn) | . | 6.1% | .
CC1Cn2c(CCc3ccccc3)nnc2S1 (stereo not drawn) | 28.2µM* | ? | 0.9
CCOC(=O)c1ccc(N=Cc2nc3ccccc3n2C)cc1 | -7.4% | -0.2% | 2.8
COc1ccc(C2CC(=O)c3cnn(-c4nc(C)cc(C)n4)c3C2)cc1 (stereo not drawn) | . | 7.6% | .
Cn1c(COc2ccccc2)nnc1SCCSc1nnc(COc2ccccc2)n1C | -12.6% | 8.6% | 10.7
CC1C2CCC3C4CC=C5CC(N(C)C)CC[C@@]5(C)C4CC[C@@]32CN1C (stereo partly drawn) | -2.6% | 0.2% | .
Cc1ccccc1NC(=O)CCC(=O)N/N=C/c1cc([N+](=O)[O-])ccc1O | -24.7% | ? | .
CNC(=O)c1cc(C(=O)c2ccccc2C(F)(F)F)c[nH]1 | . | -7.3% | .
CCOC(=O)C1=C(NC#N)OC(C)=C(C)C1c1ccc(O)cc1 (stereo not drawn) | -28.7% | 22.4µM* | 0.2
C[C@@H](C(=O)Nc1ccc2ccccc2c1)[C@@H]1C[C@@]1(C)[C@@H](NC(=O)c1ccccc1)c1ccccc1 | -14.8% | 6.6% | .
